Source: the supplement of paper PMC4466140

Biological target: AgAbp1
Experiment: SPOT peptide array binding signal intensity (averaged, normalized) (arbitrary units (background-subtracted, floor 0; scale differs between SH3 domains)); higher = stronger binding of the SH3 domain to the peptide
Procedure, shortened: (§1)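 GST-fused SH3 domains, from four yeast species, were produced in E. coli BL21(DE3) and captured on glutathione Sepharose. Membranes of cellulose carrying synthetic 15-mer peptides, in which cysteines had been replaced by serines, were exposed to each domain at 10 μg/ml overnight at 4°C in TBS-based blocking buffer. After anti-GST antibody, an HRP anti-mouse secondary and luminol, spots were imaged and quantified using Genespotter. Binding signal is normalized and background-subtracted spot intensity, averaged over replicates, in arbitrary units that differ between domains.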

Binder	SPOT peptide array binding signal intensity
MTKTPETSPPKRPMG	≤ 0
LKPPIGRPPKFPKSP	926

Biological target: AgBbc1
Experiment: as above
Procedure, shortened: as §1

Binder	SPOT peptide array binding signal intensity
MTKTPETSPPKRPMG	5.25
LKPPIGRPPKFPKSP	160

Biological target: AgBem1-D1
Experiment: as above
Procedure, shortened: as §1

Binder	SPOT peptide array binding signal intensity
MTKTPETSPPKRPMG	66.5
LKPPIGRPPKFPKSP	27

Biological target: AgBzz1-D1
Experiment: as above
Procedure, shortened: as §1

Binder	SPOT peptide array binding signal intensity
MTKTPETSPPKRPMG	22
LKPPIGRPPKFPKSP	57

Biological target: AgBzz1-D2
Experiment: as above
Procedure, shortened: as §1

Binder	SPOT peptide array binding signal intensity
MTKTPETSPPKRPMG	11.5
LKPPIGRPPKFPKSP	4

Biological target: AgCyk3
Experiment: as above
Procedure, shortened: as §1

Binder	SPOT peptide array binding signal intensity
MTKTPETSPPKRPMG	≤ 0
LKPPIGRPPKFPKSP	≤ 0

Biological target: AgFus1
Experiment: as above
Procedure, shortened: as §1

Binder	SPOT peptide array binding signal intensity
MTKTPETSPPKRPMG	≤ 0
LKPPIGRPPKFPKSP	≤ 0

Biological target: AgHof1
Experiment: as above
Procedure, shortened: as §1

Binder	SPOT peptide array binding signal intensity
MTKTPETSPPKRPMG	7.25
LKPPIGRPPKFPKSP	300

Biological target: AgHse1
Experiment: as above
Procedure, shortened: as §1

Binder	SPOT peptide array binding signal intensity
MTKTPETSPPKRPMG	≤ 0
LKPPIGRPPKFPKSP	≤ 0

Biological target: AgLsb1
Experiment: as above
Procedure, shortened: as §1

Binder	SPOT peptide array binding signal intensity
MTKTPETSPPKRPMG	1
LKPPIGRPPKFPKSP	≤ 0

Biological target: AgLsb4
Experiment: as above
Procedure, shortened: as §1

Binder	SPOT peptide array binding signal intensity
MTKTPETSPPKRPMG	2
LKPPIGRPPKFPKSP	≤ 0

Biological target: AgMyo5
Experiment: as above
Procedure, shortened: as §1

Binder	SPOT peptide array binding signal intensity
MTKTPETSPPKRPMG	946
LKPPIGRPPKFPKSP	1220

Biological target: AgNbp2
Experiment: as above
Procedure, shortened: as §1

Binder	SPOT peptide array binding signal intensity
MTKTPETSPPKRPMG	25
LKPPIGRPPKFPKSP	≤ 0

Biological target: AgRvs167
Experiment: as above
Procedure, shortened: as §1

Binder	SPOT peptide array binding signal intensity
MTKTPETSPPKRPMG	3.83
LKPPIGRPPKFPKSP	0.583

Biological target: AgSho1
Experiment: as above
Procedure, shortened: as §1

Binder	SPOT peptide array binding signal intensity
MTKTPETSPPKRPMG	≤ 0
LKPPIGRPPKFPKSP	≤ 0

Biological target: AgSla1-D1-D2
Experiment: as above
Procedure, shortened: as §1

Binder	SPOT peptide array binding signal intensity
MTKTPETSPPKRPMG	1
LKPPIGRPPKFPKSP	21.5

Biological target: AgSla1-D3
Experiment: as above
Procedure, shortened: as §1

Binder	SPOT peptide array binding signal intensity
MTKTPETSPPKRPMG	≤ 0
LKPPIGRPPKFPKSP	≤ 0

Biological target: CaAbp1-D1
Experiment: as above
Procedure, shortened: as §1

Binder	SPOT peptide array binding signal intensity
MTKTPETSPPKRPMG	36
LKPPIGRPPKFPKSP	1440

Biological target: CaAbp1-D2
Experiment: as above
Procedure, shortened: as §1

Binder	SPOT peptide array binding signal intensity
MTKTPETSPPKRPMG	24
LKPPIGRPPKFPKSP	2140

Biological target: CaBbc1
Experiment: as above
Procedure, shortened: as §1

Binder	SPOT peptide array binding signal intensity
MTKTPETSPPKRPMG	180
LKPPIGRPPKFPKSP	1150

Biological target: CaBem1-D1
Experiment: as above
Procedure, shortened: as §1

Binder	SPOT peptide array binding signal intensity
MTKTPETSPPKRPMG	17
LKPPIGRPPKFPKSP	98

Biological target: CaBzz1-D1
Experiment: as above
Procedure, shortened: as §1

Binder	SPOT peptide array binding signal intensity
MTKTPETSPPKRPMG	30
LKPPIGRPPKFPKSP	239

Biological target: CaBzz1-D2
Experiment: as above
Procedure, shortened: as §1

Binder	SPOT peptide array binding signal intensity
MTKTPETSPPKRPMG	21
LKPPIGRPPKFPKSP	165

Biological target: CaCyk3
Experiment: as above
Procedure, shortened: as §1

Binder	SPOT peptide array binding signal intensity
MTKTPETSPPKRPMG	7.5
LKPPIGRPPKFPKSP	16.5

Biological target: CaFus1
Experiment: as above
Procedure, shortened: as §1

Binder	SPOT peptide array binding signal intensity
MTKTPETSPPKRPMG	55.5
LKPPIGRPPKFPKSP	49

Biological target: CaHof1
Experiment: as above
Procedure, shortened: as §1

Binder	SPOT peptide array binding signal intensity
MTKTPETSPPKRPMG	2
LKPPIGRPPKFPKSP	≤ 0

Biological target: CaHse1
Experiment: as above
Procedure, shortened: as §1

Binder	SPOT peptide array binding signal intensity
MTKTPETSPPKRPMG	1.25
LKPPIGRPPKFPKSP	1.5

Biological target: CaLsb1
Experiment: as above
Procedure, shortened: as §1

Binder	SPOT peptide array binding signal intensity
MTKTPETSPPKRPMG	0.5
LKPPIGRPPKFPKSP	≤ 0

Biological target: CaLsb4
Experiment: as above
Procedure, shortened: as §1

Binder	SPOT peptide array binding signal intensity
MTKTPETSPPKRPMG	77
LKPPIGRPPKFPKSP	2

Biological target: CaMyo5
Experiment: as above
Procedure, shortened: as §1

Binder	SPOT peptide array binding signal intensity
MTKTPETSPPKRPMG	87.2
LKPPIGRPPKFPKSP	45.5

Biological target: CaNbp2
Experiment: as above
Procedure, shortened: as §1

Binder	SPOT peptide array binding signal intensity
LKPPIGRPPKFPKSP	≤ 0

Biological target: CaRvs167
Experiment: as above
Procedure, shortened: as §1

Binder	SPOT peptide array binding signal intensity
LKPPIGRPPKFPKSP	0.917

Biological target: CaRvs167-3
Experiment: as above
Procedure, shortened: as §1

Binder	SPOT peptide array binding signal intensity
LKPPIGRPPKFPKSP	3.12

Biological target: CaSho1
Experiment: as above
Procedure, shortened: as §1

Binder	SPOT peptide array binding signal intensity
LKPPIGRPPKFPKSP	≤ 0

Biological target: CaSla1-D1-D2
Experiment: as above
Procedure, shortened: as §1

Binder	SPOT peptide array binding signal intensity
LKPPIGRPPKFPKSP	908

Biological target: CaSla1-D3
Experiment: as above
Procedure, shortened: as §1

Binder	SPOT peptide array binding signal intensity
LKPPIGRPPKFPKSP	3.25

Biological target: ScAbp1
Experiment: as above
Procedure, shortened: as §1

Binder	SPOT peptide array binding signal intensity
LKPPIGRPPKFPKSP	887

Biological target: ScBbc1
Experiment: as above
Procedure, shortened: as §1

Binder	SPOT peptide array binding signal intensity
LKPPIGRPPKFPKSP	7

Biological target: ScBem1-D1
Experiment: as above
Procedure, shortened: as §1

Binder	SPOT peptide array binding signal intensity
LKPPIGRPPKFPKSP	≤ 0

Biological target: ScBzz1-D1
Experiment: as above
Procedure, shortened: as §1

Binder	SPOT peptide array binding signal intensity
LKPPIGRPPKFPKSP	≤ 0

Biological target: ScBzz1-D2
Experiment: as above
Procedure, shortened: as §1

Binder	SPOT peptide array binding signal intensity
LKPPIGRPPKFPKSP	≤ 0

Biological target: ScCyk3
Experiment: as above
Procedure, shortened: as §1

Binder	SPOT peptide array binding signal intensity
LKPPIGRPPKFPKSP	0.25

Biological target: ScFus1
Experiment: as above
Procedure, shortened: as §1

Binder	SPOT peptide array binding signal intensity
LKPPIGRPPKFPKSP	≤ 0

Biological target: ScHof1
Experiment: as above
Procedure, shortened: as §1

Binder	SPOT peptide array binding signal intensity
LKPPIGRPPKFPKSP	≤ 0

Biological target: ScHse1
Experiment: as above
Procedure, shortened: as §1

Binder	SPOT peptide array binding signal intensity
LKPPIGRPPKFPKSP	19.8

Biological target: ScLsb1
Experiment: as above
Procedure, shortened: as §1

Binder	SPOT peptide array binding signal intensity
LKPPIGRPPKFPKSP	1.5

Biological target: ScLsb2
Experiment: as above
Procedure, shortened: as §1

Binder	SPOT peptide array binding signal intensity
LKPPIGRPPKFPKSP	≤ 0

Biological target: ScLsb3
Experiment: as above
Procedure, shortened: as §1

Binder	SPOT peptide array binding signal intensity
LKPPIGRPPKFPKSP	64.8

Biological target: ScLsb4
Experiment: as above
Procedure, shortened: as §1

Binder	SPOT peptide array binding signal intensity
LKPPIGRPPKFPKSP	≤ 0

Biological target: ScMyo3
Experiment: as above
Procedure, shortened: as §1

Binder	SPOT peptide array binding signal intensity
LKPPIGRPPKFPKSP	1390

Biological target: ScMyo5
Experiment: as above
Procedure, shortened: as §1

Binder	SPOT peptide array binding signal intensity
LKPPIGRPPKFPKSP	682

Biological target: ScNbp2
Experiment: as above
Procedure, shortened: as §1

Binder	SPOT peptide array binding signal intensity
LKPPIGRPPKFPKSP	≤ 0

Biological target: ScPex13
Experiment: as above
Procedure, shortened: as §1

Binder	SPOT peptide array binding signal intensity
LKPPIGRPPKFPKSP	≤ 0

Biological target: ScRvs167
Experiment: as above
Procedure, shortened: as §1

Binder	SPOT peptide array binding signal intensity
LKPPIGRPPKFPKSP	≤ 0

Biological target: ScSho1
Experiment: as above
Procedure, shortened: as §1

Binder	SPOT peptide array binding signal intensity
LKPPIGRPPKFPKSP	4.5

Biological target: ScSla1-D1-D2
Experiment: as above
Procedure, shortened: as §1

Binder	SPOT peptide array binding signal intensity
LKPPIGRPPKFPKSP	88.5

Biological target: ScSla1-D3
Experiment: as above
Procedure, shortened: as §1

Binder	SPOT peptide array binding signal intensity
LKPPIGRPPKFPKSP	13.6

Biological target: SpAbp1-D1
Experiment: as above
Procedure, shortened: as §1

Binder	SPOT peptide array binding signal intensity
LKPPIGRPPKFPKSP	455

Biological target: SpBbc1
Experiment: as above
Procedure, shortened: as §1

Binder	SPOT peptide array binding signal intensity
LKPPIGRPPKFPKSP	7.25

Biological target: SpBzz1-D1
Experiment: as above
Procedure, shortened: as §1

Binder	SPOT peptide array binding signal intensity
LKPPIGRPPKFPKSP	894

Biological target: SpBzz1-D2
Experiment: as above
Procedure, shortened: as §1

Binder	SPOT peptide array binding signal intensity
LKPPIGRPPKFPKSP	≤ 0

Biological target: SpCyk3
Experiment: as above
Procedure, shortened: as §1

Binder	SPOT peptide array binding signal intensity
LKPPIGRPPKFPKSP	≤ 0

Biological target: SpHof1
Experiment: as above
Procedure, shortened: as §1

Binder	SPOT peptide array binding signal intensity
LKPPIGRPPKFPKSP	1.38

Biological target: SpHof1-2
Experiment: as above
Procedure, shortened: as §1

Binder	SPOT peptide array binding signal intensity
LKPPIGRPPKFPKSP	≤ 0

Biological target: SpHof1-3
Experiment: as above
Procedure, shortened: as §1

Binder	SPOT peptide array binding signal intensity
LKPPIGRPPKFPKSP	88.2

Biological target: SpHse1
Experiment: as above
Procedure, shortened: as §1

Binder	SPOT peptide array binding signal intensity
LKPPIGRPPKFPKSP	11.5

Biological target: SpLsb1
Experiment: as above
Procedure, shortened: as §1

Binder	SPOT peptide array binding signal intensity
LKPPIGRPPKFPKSP	3.75

Biological target: SpLsb4
Experiment: as above
Procedure, shortened: as §1

Binder	SPOT peptide array binding signal intensity
LKPPIGRPPKFPKSP	29.5

Biological target: SpMyo1
Experiment: as above
Procedure, shortened: as §1

Binder	SPOT peptide array binding signal intensity
LKPPIGRPPKFPKSP	1430

Biological target: SpNbp2
Experiment: as above
Procedure, shortened: as §1

Binder	SPOT peptide array binding signal intensity
LKPPIGRPPKFPKSP	≤ 0

Biological target: SpPex13
Experiment: as above
Procedure, shortened: as §1

Binder	SPOT peptide array binding signal intensity
LKPPIGRPPKFPKSP	≤ 0

Biological target: SpRvs167
Experiment: as above
Procedure, shortened: as §1

Binder	SPOT peptide array binding signal intensity
LKPPIGRPPKFPKSP	1.33

Biological target: SpSla1-D1-D2
Experiment: as above
Procedure, shortened: as §1

Binder	SPOT peptide array binding signal intensity
LKPPIGRPPKFPKSP	≤ 0

Biological target: SpSla1-D3
Experiment: as above
Procedure, shortened: as §1

Binder	SPOT peptide array binding signal intensity
LKPPIGRPPKFPKSP	2.5
